Assay [1] concerns the target Death-associated protein kinase 1 (Homo sapiens) (UniProt P53355). Particulars: at 10 µM.
Assay [2] addresses Death-associated protein kinase 2 (Homo sapiens) (UniProt Q9UIK4). As to conditions: at 1 µM.
Assay [3] has the same target. As to conditions: at 10 µM.
The target of assay [4] is T1, Serine/threonine-protein kinase DCLK2 (Homo sapiens) (UniProt Q8N568).
T1 sequence (whole entry): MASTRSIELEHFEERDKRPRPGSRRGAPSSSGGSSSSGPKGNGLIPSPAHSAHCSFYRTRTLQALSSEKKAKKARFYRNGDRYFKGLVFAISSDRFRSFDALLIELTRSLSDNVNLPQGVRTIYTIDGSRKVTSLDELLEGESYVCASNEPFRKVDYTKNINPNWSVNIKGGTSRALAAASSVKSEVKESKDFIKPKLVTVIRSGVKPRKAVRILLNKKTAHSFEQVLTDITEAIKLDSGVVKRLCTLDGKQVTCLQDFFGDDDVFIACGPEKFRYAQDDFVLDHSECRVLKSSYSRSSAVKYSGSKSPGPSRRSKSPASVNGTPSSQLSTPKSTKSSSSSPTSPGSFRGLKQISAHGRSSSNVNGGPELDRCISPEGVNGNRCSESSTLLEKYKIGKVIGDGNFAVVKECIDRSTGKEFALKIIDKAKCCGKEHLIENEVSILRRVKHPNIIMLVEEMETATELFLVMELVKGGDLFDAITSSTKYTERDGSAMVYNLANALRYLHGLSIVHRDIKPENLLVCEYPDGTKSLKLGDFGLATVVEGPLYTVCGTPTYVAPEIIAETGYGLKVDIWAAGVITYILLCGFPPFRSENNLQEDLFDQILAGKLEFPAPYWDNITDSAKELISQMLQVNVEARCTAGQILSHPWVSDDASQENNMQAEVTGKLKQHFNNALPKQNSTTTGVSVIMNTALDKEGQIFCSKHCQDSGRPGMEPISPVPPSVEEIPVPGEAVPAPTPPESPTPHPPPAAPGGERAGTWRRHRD
Particulars: at 1 µM.

In assay [5] the target is T1, Serine/threonine-protein kinase DCLK2 (Homo sapiens). Particulars: at 10 µM.
Assay [6] has as its target T2, Discoidin domain-containing receptor 2 (Homo sapiens) (UniProt Q16832).
T2 sequence (whole entry): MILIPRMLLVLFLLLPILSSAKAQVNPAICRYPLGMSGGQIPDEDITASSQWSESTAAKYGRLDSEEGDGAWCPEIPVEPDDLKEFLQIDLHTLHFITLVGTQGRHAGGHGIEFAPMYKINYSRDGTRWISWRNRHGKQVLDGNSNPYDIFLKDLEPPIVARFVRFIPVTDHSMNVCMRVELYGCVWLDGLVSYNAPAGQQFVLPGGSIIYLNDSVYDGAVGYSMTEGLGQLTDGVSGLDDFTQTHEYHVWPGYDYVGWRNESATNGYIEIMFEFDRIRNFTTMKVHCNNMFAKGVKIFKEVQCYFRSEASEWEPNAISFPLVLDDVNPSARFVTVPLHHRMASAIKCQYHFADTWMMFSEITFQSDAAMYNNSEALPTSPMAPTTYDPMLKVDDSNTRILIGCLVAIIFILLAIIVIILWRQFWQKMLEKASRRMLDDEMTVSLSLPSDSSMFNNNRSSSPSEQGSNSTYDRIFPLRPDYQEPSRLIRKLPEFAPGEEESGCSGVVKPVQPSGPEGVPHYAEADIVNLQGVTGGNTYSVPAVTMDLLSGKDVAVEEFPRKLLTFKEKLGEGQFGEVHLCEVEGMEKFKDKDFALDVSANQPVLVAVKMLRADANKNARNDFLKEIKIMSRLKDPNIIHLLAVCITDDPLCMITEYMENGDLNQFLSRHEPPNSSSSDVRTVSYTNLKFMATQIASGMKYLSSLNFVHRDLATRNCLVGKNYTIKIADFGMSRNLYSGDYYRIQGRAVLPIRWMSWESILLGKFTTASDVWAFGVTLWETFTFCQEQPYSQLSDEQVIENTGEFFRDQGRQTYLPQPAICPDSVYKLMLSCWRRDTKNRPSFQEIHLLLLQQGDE
Particulars: at 1 µM.

Assay [7] has as its target T2, Discoidin domain-containing receptor 2 (Homo sapiens). Particulars: at 10 µM.
Assay [8] has as its target T3, Myotonin-protein kinase (Homo sapiens) (UniProt Q09013).
T3 sequence (whole entry): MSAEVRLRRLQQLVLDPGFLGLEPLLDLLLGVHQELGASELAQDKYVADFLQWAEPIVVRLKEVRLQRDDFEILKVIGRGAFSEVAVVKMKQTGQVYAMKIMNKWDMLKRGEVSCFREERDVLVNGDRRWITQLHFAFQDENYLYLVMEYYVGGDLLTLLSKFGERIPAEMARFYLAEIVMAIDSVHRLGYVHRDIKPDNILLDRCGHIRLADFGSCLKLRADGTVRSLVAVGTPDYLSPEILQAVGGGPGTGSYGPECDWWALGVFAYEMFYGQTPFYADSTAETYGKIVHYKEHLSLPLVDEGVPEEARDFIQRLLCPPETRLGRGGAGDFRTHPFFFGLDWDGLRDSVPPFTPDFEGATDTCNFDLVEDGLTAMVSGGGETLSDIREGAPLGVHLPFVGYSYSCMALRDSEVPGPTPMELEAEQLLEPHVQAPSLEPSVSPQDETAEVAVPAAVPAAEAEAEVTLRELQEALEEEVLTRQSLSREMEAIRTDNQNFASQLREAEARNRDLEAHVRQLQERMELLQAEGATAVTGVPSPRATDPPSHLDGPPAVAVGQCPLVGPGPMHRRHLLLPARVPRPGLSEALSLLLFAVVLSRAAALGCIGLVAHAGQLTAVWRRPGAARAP
As to conditions: at 1 µM.

Assay [9] deals with T3, Myotonin-protein kinase (Homo sapiens). As to conditions: at 10 µM.
In assay [10] the target is T4, Serine/threonine-protein kinase 17A (Homo sapiens) (UniProt Q9UEE5).
T4 sequence (whole entry): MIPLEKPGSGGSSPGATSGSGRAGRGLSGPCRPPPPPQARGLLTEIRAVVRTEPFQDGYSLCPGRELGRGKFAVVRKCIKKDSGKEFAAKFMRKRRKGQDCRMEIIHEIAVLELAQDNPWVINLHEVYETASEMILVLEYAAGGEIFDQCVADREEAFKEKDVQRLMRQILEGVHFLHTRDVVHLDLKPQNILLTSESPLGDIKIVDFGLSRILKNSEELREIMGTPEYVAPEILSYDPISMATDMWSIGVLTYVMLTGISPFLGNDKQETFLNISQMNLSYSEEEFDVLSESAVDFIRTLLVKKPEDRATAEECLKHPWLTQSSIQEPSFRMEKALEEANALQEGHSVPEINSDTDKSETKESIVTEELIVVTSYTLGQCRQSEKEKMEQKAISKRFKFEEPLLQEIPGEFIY
Particulars: at 1 µM.

In assay [11] the target is T4, Serine/threonine-protein kinase 17A (Homo sapiens). As to conditions: at 10 µM.
For assay [12], the target named is T5, Dual specificity tyrosine-phosphorylation-regulated kinase 2 (Homo sapiens) (UniProt Q92630).
T5 sequence (whole entry): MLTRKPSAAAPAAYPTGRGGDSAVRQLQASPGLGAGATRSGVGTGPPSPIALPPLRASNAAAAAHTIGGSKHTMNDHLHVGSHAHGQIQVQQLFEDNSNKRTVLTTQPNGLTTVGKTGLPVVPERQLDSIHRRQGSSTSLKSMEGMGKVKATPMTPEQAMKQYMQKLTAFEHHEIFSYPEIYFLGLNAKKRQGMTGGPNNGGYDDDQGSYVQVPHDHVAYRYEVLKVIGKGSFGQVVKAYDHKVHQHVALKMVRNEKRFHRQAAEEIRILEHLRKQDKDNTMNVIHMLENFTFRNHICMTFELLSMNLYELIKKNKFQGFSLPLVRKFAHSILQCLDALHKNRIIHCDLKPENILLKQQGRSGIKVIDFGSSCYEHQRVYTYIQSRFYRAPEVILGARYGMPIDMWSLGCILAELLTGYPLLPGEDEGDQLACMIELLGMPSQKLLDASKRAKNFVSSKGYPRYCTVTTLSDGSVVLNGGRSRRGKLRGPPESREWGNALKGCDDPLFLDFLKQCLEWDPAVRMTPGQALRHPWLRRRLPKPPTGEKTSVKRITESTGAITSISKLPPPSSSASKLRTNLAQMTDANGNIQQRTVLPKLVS
As to conditions: at 1 µM.

The target of assay [13] is T5, Dual specificity tyrosine-phosphorylation-regulated kinase 2 (Homo sapiens). Particulars: at 10 µM.
Assay [14] deals with T6, Ephrin type-A receptor 1 (Homo sapiens) (UniProt P21709).
T6 sequence (whole entry): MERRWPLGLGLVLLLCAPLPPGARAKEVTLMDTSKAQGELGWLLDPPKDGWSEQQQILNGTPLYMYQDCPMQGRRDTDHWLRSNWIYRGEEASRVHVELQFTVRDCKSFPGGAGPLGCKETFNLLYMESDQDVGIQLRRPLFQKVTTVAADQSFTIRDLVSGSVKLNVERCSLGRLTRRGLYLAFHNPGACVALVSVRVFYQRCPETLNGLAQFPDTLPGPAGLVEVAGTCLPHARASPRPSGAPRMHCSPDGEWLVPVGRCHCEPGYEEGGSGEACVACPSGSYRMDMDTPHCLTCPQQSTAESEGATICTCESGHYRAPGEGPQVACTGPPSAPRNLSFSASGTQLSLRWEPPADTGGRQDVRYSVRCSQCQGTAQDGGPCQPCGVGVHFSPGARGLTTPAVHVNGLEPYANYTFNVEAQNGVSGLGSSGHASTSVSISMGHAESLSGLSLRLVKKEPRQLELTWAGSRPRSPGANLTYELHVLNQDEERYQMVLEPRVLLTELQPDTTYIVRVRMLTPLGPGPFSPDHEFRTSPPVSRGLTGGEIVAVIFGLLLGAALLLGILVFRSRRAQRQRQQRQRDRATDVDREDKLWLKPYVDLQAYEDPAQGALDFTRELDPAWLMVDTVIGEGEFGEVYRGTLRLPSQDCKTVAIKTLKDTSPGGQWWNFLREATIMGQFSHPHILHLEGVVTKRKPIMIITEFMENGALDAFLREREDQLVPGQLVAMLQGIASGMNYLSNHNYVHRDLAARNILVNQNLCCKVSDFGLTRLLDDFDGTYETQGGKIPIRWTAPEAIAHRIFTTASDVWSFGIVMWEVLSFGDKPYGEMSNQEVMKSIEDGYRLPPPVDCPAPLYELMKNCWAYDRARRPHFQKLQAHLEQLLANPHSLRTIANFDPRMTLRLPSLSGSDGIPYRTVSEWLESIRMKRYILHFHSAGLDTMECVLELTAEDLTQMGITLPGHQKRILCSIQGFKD
As to conditions: at 1 µM.

For assay [15], the target named is T6, Ephrin type-A receptor 1 (Homo sapiens). Particulars: at 10 µM.
In assay [16] the target is Ephrin type-A receptor 2 (Homo sapiens) (UniProt P29317). Particulars: at 1 µM.
Sequence of Ephrin type-A receptor 2 (Homo sapiens) (P29317 whole entry): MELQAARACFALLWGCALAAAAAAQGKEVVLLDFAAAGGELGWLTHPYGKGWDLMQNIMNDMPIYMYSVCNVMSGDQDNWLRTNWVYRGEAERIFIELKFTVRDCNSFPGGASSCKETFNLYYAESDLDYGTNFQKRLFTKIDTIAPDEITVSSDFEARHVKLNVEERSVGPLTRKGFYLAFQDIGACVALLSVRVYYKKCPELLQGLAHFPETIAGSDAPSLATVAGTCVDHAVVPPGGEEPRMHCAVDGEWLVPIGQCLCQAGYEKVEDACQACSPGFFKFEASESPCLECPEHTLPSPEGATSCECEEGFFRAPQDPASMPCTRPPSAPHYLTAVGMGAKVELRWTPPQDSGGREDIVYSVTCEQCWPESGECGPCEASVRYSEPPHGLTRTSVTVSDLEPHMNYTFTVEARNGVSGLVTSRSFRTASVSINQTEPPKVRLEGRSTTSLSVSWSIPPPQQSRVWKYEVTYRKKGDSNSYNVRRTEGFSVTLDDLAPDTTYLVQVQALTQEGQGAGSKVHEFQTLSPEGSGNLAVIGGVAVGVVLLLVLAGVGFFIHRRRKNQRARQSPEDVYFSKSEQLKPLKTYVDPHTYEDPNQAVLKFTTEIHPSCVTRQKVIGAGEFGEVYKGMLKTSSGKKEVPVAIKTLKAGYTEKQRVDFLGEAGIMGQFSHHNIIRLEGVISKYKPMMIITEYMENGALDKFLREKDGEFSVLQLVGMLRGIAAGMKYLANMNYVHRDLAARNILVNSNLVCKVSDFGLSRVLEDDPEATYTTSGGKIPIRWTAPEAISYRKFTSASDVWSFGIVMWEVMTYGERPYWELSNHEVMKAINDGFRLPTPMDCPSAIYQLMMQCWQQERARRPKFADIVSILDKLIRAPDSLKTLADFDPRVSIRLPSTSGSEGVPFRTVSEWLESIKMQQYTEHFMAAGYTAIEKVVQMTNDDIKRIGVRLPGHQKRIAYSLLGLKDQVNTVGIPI
For assay [17] the target is unchanged. As to conditions: at 10 µM.
For assay [18], the target named is T7, Ephrin type-A receptor 3 (Homo sapiens) (UniProt P29320).
T7 sequence (whole entry): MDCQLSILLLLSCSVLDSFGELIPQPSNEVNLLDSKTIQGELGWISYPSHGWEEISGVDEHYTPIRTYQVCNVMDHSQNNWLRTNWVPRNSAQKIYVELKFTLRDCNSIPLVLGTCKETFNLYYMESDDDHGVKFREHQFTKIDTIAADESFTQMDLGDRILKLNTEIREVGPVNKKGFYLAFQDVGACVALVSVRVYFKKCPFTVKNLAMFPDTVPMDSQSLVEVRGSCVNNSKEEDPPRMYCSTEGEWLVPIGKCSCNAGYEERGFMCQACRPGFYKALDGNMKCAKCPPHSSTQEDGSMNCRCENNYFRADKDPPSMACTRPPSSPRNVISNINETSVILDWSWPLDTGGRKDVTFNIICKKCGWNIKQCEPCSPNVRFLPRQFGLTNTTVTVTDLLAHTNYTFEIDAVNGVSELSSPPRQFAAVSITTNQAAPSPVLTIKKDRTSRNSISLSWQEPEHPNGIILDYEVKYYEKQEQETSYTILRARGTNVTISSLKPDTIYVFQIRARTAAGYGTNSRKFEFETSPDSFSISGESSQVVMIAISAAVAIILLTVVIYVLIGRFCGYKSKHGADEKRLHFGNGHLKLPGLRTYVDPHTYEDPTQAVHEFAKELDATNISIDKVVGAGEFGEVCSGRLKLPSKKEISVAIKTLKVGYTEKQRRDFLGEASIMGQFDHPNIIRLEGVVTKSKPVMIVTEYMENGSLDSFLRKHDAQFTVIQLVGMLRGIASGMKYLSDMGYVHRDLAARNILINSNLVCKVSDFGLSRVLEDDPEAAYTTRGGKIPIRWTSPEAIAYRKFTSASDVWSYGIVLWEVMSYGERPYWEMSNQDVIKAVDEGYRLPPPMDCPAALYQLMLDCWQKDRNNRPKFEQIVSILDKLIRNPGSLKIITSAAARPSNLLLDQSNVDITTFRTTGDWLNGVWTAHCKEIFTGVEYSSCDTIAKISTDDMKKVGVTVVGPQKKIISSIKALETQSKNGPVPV
As to conditions: at 1 µM.

Assay [19] deals with Epidermal growth factor receptor (Homo sapiens) (UniProt P00533). As to conditions: at 1 µM.
Sequence of Epidermal growth factor receptor (Homo sapiens) (P00533 whole entry): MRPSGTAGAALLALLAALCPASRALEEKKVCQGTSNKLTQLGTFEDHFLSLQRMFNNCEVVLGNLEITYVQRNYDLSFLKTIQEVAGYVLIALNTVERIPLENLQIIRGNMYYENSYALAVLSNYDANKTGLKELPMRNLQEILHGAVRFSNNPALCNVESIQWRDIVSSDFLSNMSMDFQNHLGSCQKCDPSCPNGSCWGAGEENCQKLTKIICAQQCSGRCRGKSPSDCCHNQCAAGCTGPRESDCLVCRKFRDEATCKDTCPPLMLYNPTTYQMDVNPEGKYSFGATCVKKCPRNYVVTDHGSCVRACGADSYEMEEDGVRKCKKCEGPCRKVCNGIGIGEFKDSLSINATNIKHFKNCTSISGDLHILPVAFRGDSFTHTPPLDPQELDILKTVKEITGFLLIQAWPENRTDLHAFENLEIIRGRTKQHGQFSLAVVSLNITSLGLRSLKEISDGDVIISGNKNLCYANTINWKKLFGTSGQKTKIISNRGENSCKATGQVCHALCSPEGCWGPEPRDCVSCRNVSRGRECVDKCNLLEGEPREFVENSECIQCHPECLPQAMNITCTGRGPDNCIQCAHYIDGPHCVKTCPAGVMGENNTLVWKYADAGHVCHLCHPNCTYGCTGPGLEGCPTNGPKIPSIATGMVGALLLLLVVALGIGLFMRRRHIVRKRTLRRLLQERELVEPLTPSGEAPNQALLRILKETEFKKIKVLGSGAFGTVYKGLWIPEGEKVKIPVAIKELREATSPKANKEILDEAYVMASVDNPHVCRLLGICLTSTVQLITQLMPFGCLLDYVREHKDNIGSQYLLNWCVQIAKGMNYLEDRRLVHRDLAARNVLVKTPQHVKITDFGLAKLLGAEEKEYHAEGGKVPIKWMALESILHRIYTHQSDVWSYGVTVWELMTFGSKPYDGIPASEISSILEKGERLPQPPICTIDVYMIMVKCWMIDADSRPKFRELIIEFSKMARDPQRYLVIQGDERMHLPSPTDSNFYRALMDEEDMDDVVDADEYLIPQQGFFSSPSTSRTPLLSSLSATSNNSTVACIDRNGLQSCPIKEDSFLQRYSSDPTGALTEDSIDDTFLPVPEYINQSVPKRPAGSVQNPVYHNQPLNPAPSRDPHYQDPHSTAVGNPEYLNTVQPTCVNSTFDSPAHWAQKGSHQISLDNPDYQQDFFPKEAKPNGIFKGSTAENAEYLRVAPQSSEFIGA
Assay [20] has the same target. Particulars: at 10 µM.

Molecules are shown by their SMILES.

Sequence of Death-associated protein kinase 2 (Homo sapiens) (Q9UIK4 whole entry, looked up): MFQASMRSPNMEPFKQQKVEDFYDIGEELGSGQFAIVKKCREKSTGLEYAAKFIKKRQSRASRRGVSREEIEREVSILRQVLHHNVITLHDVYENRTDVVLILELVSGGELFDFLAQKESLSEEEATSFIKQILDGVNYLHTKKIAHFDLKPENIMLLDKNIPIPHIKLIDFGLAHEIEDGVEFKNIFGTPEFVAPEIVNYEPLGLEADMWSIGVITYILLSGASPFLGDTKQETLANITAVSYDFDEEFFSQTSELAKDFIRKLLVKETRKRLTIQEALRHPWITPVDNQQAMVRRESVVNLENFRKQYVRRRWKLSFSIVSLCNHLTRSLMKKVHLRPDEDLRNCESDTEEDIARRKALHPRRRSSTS
Sequence of Death-associated protein kinase 1 (Homo sapiens) (P53355 whole entry, looked up): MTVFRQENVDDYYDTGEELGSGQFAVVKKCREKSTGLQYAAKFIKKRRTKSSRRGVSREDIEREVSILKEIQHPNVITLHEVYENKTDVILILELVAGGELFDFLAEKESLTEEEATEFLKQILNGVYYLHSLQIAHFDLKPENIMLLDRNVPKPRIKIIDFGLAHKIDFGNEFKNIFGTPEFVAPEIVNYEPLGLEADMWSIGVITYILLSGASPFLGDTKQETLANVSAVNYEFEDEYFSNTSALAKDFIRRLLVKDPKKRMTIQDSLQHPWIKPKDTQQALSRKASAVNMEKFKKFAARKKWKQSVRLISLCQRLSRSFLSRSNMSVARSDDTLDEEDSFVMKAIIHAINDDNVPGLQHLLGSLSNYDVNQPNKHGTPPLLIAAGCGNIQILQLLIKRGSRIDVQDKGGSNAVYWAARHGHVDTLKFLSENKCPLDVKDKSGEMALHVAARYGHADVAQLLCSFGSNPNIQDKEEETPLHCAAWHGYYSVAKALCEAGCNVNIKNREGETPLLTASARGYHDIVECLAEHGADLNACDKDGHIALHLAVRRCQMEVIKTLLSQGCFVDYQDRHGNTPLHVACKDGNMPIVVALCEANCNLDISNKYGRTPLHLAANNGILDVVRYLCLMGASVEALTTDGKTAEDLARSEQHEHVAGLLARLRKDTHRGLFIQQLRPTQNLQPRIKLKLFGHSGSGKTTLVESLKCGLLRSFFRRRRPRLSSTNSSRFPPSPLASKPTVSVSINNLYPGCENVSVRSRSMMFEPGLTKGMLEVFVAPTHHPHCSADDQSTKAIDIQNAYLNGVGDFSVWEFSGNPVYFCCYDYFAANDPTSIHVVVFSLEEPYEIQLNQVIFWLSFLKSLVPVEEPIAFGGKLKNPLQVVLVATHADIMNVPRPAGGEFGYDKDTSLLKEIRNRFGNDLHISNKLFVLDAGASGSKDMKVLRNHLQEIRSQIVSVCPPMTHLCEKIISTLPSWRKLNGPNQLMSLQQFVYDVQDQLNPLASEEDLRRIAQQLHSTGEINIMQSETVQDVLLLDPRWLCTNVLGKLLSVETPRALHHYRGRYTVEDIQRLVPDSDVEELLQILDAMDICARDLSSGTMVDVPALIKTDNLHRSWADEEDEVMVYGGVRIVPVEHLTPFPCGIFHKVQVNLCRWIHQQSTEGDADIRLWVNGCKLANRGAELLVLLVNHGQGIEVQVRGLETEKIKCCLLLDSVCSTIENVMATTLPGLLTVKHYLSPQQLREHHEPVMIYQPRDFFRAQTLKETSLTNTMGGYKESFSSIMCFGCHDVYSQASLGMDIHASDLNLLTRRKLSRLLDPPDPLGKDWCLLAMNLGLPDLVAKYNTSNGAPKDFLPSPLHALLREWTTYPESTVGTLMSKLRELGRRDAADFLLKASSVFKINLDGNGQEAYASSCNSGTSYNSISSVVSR

Usually residual activity stands for the signal under treatment as a percentage of the control signal. As for `Cn1cnc2cc3c(Nc4cccc(Br)c4)ncnc3cc21`, the residual activity in assay [1] stood at 99%; in assay [2] it was 96%; in assay [3], 113%; in assay [4], 102%; in assay [5], 110%; in assay [6] it was 75%. Moreover, the residual activity is 60% in assay [7]; 112% in [8]; 111% in assay [9]; 64% in assay [10]; 28% in assay [11]; 98% in assay [12]. In addition, the residual activity in assay [13] is 79%; in assay [14], 60%; in assay [15] it was 49%; in assay [16], 89%; in [17] it was 62%; in assay [18], 90%.

Turning to `O=C1Nc2cc(Br)ccc2/C1=C1/Nc2ccccc2/C1=N\O`, the residual activity is 46% in assay [1]; 50% in assay [2]; 26% in assay [3]; 89% in assay [4]; 76% in [5]; 74% in [6]. The residual activity worked out at 37% in assay [7]; 110% in assay [8]; 84% in assay [9]; 8% in assay [10]; 10% in [11]; 66% in assay [19]. For the same molecule, the residual activity came out at 33% in assay [20]; 99% in assay [14]; 92% in assay [15]; 27% in assay [16]; 20% in assay [17]; 25% in assay [18].

For the origin of these results see ChEMBL document CHEMBL2218924, “A broad activity screen in support of a chemogenomic map for kinase signalling research and drug discovery” (Biochem J, 2013).
